Drawing on PubChem BioAssay (EPA / NIEHS), this text covers outcome and AC50 for 19 compounds.

Read-out in assay [1]: Urokinase-type plasminogen activator receptor (uPAR), PLAUR (gene 5329)
Put plainly: BSK_4H_uPAR: BioMAP Diversity Plus: 4H Assay for Urokinase-type plasminogen activator receptor (uPAR) Biomarker Activity (AID 2283030). As to conditions: primary human endothelial cells (HUVEC); actives raise or lower the signal. A digest of the protocol: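 Human umbilical vein endothelial cells in the 4H system, 24 h after chemical dosing. Cell-surface uPAR measured by ELISA, fitted in both directions versus DMSO; cytotoxicity checked by SRB total protein in parallel cultures.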

Read-out in assay [2]: Vascular endothelial growth factor receptor 2 (Homo sapiens) (UniProt P35968)
As to the kind of experiment: BSK_4H_VEGFRII: BioMAP Diversity Plus: 4H Assay for Vascular endothelial growth factor receptor 2 (VEGFR2) Biomarker Activity (AID 2283031).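 For AC50: cell-surface VEGFR2 protein level quantified by ELISA.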 As to conditions: primary human endothelial cells (HUVEC); actives raise or lower the signal. A digest of the protocol: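 Primary human umbilical vein endothelial cells (4H system), 24 h exposure; cell-surface VEGFR2 measured by ELISA. Bidirectional fitting versus DMSO; cytotoxicity checked in parallel by SRB total-protein staining.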

Read-out in assay [3]: Human Leukocyte Antigen - DR isotype (HLADR), HLA-DRA (gene 3122)
As to the kind of experiment: BSK_BE3C_HLADR: BioMAP Diversity Plus: BE3C Assay for Human Leukocyte Antigen - DR isotype (HLADR) Biomarker Activity (AID 2283032). As to conditions: primary human bronchial epithelial cells; actives raise or lower the signal. Summed up: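 ELISA read-out of HLA-DR on human lung bronchial epithelial primary cells, measured 24 h post-dosing. Both increases and decreases were scored relative to DMSO vehicle.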

Read-out in assay [4]: Vascular cell adhesion molecule 1 (VCAM1), VCAM1 (gene 7412)
Put plainly: BSK_4H_VCAM1: BioMAP Diversity Plus: 4H Assay for Vascular cell adhesion molecule 1 (VCAM1) Biomarker Activity (AID 2283033).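 For outcome: cell-surface VCAM-1 protein measured by ELISA.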 The conditions noted are these: primary human endothelial cells (HUVEC); actives raise or lower the signal. Summed up:
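ELISA read-out of VCAM-1 on human umbilical vein endothelium 24 hours after chemical dosing; gain or loss of signal was fitted relative to DMSO, with sulforhodamine B staining of parallel cultures flagging overt cytotoxicity.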

Read-out in assay [5]: Interferon-gamma inducible Protein 10 (IP10), CXCL10 (gene 3627)
As to the kind of experiment: BSK_BE3C_IP10: BioMAP Diversity Plus: BE3C Assay for Interferon-gamma inducible Protein 10 (IP10) Biomarker Activity (AID 2283034). As to conditions: primary human bronchial epithelial cells; actives raise or lower the signal. A digest of the protocol: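 Chemical is dosed onto human lung bronchial epithelial primary cells, cultures are incubated 24 h, and IP-10 is then quantified by ELISA. Gain or loss of signal is fitted in both directions relative to DMSO.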

Read-out in assay [6]: Monokine induced gamma interferon (MIG), CXCL9 (gene 4283)
As to the kind of experiment: BSK_BE3C_MIG: BioMAP Diversity Plus: BE3C Assay for Monokine induced gamma interferon (MIG) Biomarker Activity (AID 2283035). As to conditions: primary human bronchial epithelial cells; actives raise or lower the signal. A digest of the protocol: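 ELISA read-out of MIG in human lung bronchial epithelial primary cultures, 24 h post-dosing. Bidirectional curve fit vs DMSO baseline.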

Read-out in assay [7]: Plasminogen activator inhibitor-1 (PAI1), SERPINE1 (gene 5054)
As to the kind of experiment: BSK_BE3C_PAI1: BioMAP Diversity Plus: BE3C Assay for Plasminogen activator inhibitor-1 (PAI1) Biomarker Activity (AID 2283037). The conditions noted are these: primary human bronchial epithelial cells; actives raise or lower the signal. A digest of the protocol: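 Primary human lung bronchial epithelial cells; chemical dosing; 24 h; PAI-1 measured by ELISA; bidirectional fit referenced to DMSO as negative control.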

Read-out in assay [8]: urokinase plasminogen activator (uPA), PLAU (gene 5328)
Put plainly: BSK_BE3C_uPA: BioMAP Diversity Plus: BE3C Assay for urokinase plasminogen activator (uPA) Biomarker Activity (AID 2283038).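 For outcome: uPA protein level quantified by ELISA in cell cultures; uPA read one day after compound addition.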 The conditions noted are these: primary human bronchial epithelial cells; actives raise or lower the signal. A digest of the protocol: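 Primary human bronchial epithelial cells, uPA measured by ELISA 24 h after dosing. Bidirectional change relative to DMSO; cytotoxicity checked in parallel cultures by sulforhodamine B total-protein staining.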

Read-out in assay [9]: Urokinase-type plasminogen activator receptor (uPAR), PLAUR (gene 5329)
Put plainly: BSK_BE3C_uPAR: BioMAP Diversity Plus: BE3C Assay for Urokinase-type plasminogen activator receptor (uPAR) Biomarker Activity (AID 2283039).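 For outcome: cells exposed to compound for one day before measurement.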 As to conditions: primary human bronchial epithelial cells; actives raise or lower the signal. Summed up:
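Human bronchial epithelial primary cells; chemical exposure 24 h; uPAR by ELISA; bidirectional fit vs DMSO control.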

Where “and” joins values, the source holds several entries; their conditions need not be identical. Equal entries are not always repeated. Calls of active or inactive are those of the source. Rule for the calls: active = hit-call score of the fitted dose curve at least 0.9, where 1 is the maximum; inactive = score below 0.9.

Turning to `C=CC(=O)OCC(F)(F)C(F)(F)C(F)(F)C(F)(F)C(F)(F)C(F)(F)C(F)(F)F`, the outcome in assay [1], in assay [2], in assay [3], in assay [4], in assay [5] and in [6] was inactive. The result in [7], in [8] and in [9] was inactive.
Take `OCCCC(F)(F)C(F)(F)C(F)(F)C(F)(F)C(F)(F)C(F)(F)C(F)(F)F`: the AC50 in [1] was 51.2 µM (active) and 47.3 µM (active); in [2], 44.6 µM (active) and 45.4 µM (active); in assay [3] it was 50.4 µM (active) and 45.9 µM (active); in assay [4], 46.4 µM (active) and 48.6 µM (active); in assay [5] it was 47.6 µM (active) and 46.4 µM (active); in assay [6], 49.6 µM (active) and 55.7 µM (active). Moreover, the AC50 in assay [7] is 47.1 µM (active) and 30 µM (active); in assay [8] it was 46.5 µM (active) and 47.5 µM (active); in assay [9] it was 52.4 µM (active) and 47.2 µM (active).
For `FC(F)(F)C(F)(F)C(F)(F)C(F)(F)C(F)(F)C(F)(F)C(F)(F)C(F)(F)CCS`, the result in assay [1], in assay [2], in assay [3], in assay [4], in assay [5] and in [6] was inactive. Further, the outcome in assay [7], in assay [8] and in assay [9] was inactive.
Turning to `OCC(F)(F)C(F)(F)C(F)(F)C(F)(F)C(F)(F)C(F)F`, the outcome in [1], in assay [2], in [3], in assay [4], in assay [5] and in assay [6] was inactive. Moreover, the result in assay [7], in assay [8] and in assay [9] was inactive.
`OCCCC(F)(F)C(F)(F)C(F)(F)F`: the result in assay [1], in [2], in [3], in [4], in assay [5] and in assay [6] was inactive. The result in assay [7], in [8] and in assay [9] was inactive.
With `C=C(C)C(=O)OCC(F)(F)C(F)(F)C(F)(F)C(F)(F)C(F)(F)C(F)(F)C(F)(F)F`, the outcome in assay [1], in assay [2], in [3], in assay [4], in assay [5] and in assay [6] was inactive. Further, the outcome in [7], in [8] and in assay [9] was inactive.
As for `FC(F)(F)C(F)(F)CNCC(F)(F)C(F)(F)F`, the result in assay [1], in assay [2], in assay [3], in assay [4], in assay [5] and in [6] was inactive. In addition, the outcome in [7], in assay [8] and in [9] was inactive.
`FC(F)(F)C(F)(F)C(F)(F)C(F)(F)C(F)(F)CCI`: the result in assay [1], in assay [2], in assay [3], in assay [4], in [5] and in assay [6] was inactive. The result in assay [7], in assay [8] and in assay [9] was inactive.
For the compound `FC(F)(F)C(F)(F)C(F)(F)C(F)(F)C(F)(F)C(F)(F)CCS`, the outcome in assay [1], in [2], in [3], in assay [4], in [5] and in assay [6] was inactive. The result in assay [7], in assay [8] and in [9] was inactive.
With `O=C(O)C(F)(F)C(F)(F)C(F)(F)C(F)(F)F`, the outcome in [1], in assay [2], in assay [3], in assay [4], in assay [5] and in [6] was inactive. The outcome in assay [7], in [8] and in assay [9] was inactive.
Turning to `C=C(C)C(=O)OCCC(F)(F)C(F)(F)C(F)(F)C(F)(F)C(F)(C(F)(F)F)C(F)(F)F`, the result in assay [1], in assay [2], in assay [3], in assay [4], in assay [5] and in assay [6] was inactive. Besides, the outcome in [7], in assay [8] and in [9] was inactive.
Consider `CCCCCCCCC(F)(F)C(F)(F)C(F)(F)C(F)(F)C(F)(F)C(F)(F)F`, for which the result in assay [1], in [2], in assay [3], in [4], in assay [5] and in assay [6] was inactive. The result in assay [7], in assay [8] and in assay [9] was inactive.
`FC(F)(F)C(F)(F)C(F)(F)N(C(F)(F)C(F)(F)C(F)(F)F)C(F)(F)C(F)(F)C(F)(F)F`: the result in assay [1], in [2], in [3], in [4], in [5] and in [6] was inactive. The result in assay [7], in [8] and in assay [9] was inactive.
On to `CCO[Si](CCC(F)(F)C(F)(F)C(F)(F)C(F)(F)C(F)(F)C(F)(F)F)(OCC)OCC`, for which the result in assay [1], in [2], in [3], in assay [4], in assay [5] and in assay [6] was inactive. Moreover, the result in [7], in assay [8] and in assay [9] was inactive.
Consider `O=C(O)C(F)(F)C(F)(F)F`, for which the result in assay [1], in assay [2], in [3], in assay [4], in assay [5] and in [6] was inactive. Also, the result in assay [7], in assay [8] and in assay [9] was inactive.
In the case of `FC1CC(F)(F)C(F)(F)C1(F)F` (stereo unspecified), the result in assay [1], in [2], in assay [3], in assay [4], in assay [5] and in assay [6] was inactive. Further, the result in [7], in assay [8] and in assay [9] was inactive.
On to `FC(F)(F)C(F)(F)C(F)(F)C(F)(F)C(F)(F)C(F)(F)CC1CO1` (stereo unspecified), for which the outcome in assay [1], in [2], in assay [3], in assay [4], in assay [5] and in assay [6] was inactive. Moreover, the outcome in assay [7], in assay [8] and in assay [9] was inactive.
With `FC(F)(F)C(F)(F)C(F)(F)C(F)(F)C(F)(F)C(F)(F)C(F)(F)C(F)(F)F`, the outcome in [1], in [2], in [3], in assay [4], in [5] and in assay [6] was inactive. In addition, the result in [7], in assay [8] and in [9] was inactive.
As to `FC(F)(F)C(F)(F)C(F)(F)C(F)(F)C(F)(F)C(F)(F)C(F)(F)I`, the result in assay [1], in assay [2], in assay [3], in assay [4], in [5] and in assay [6] was inactive. In addition, the outcome in assay [7], in assay [8] and in assay [9] was inactive.
